Tests used:
Assay in all cases: log2 ratio of Biotin-Ahx-Ub-VS probe labelling (fragment/DMSO); higher = less target engagement (more negative = stronger competition), active = hit call of the paper (q ≤ 0.05, log2 ratio ≤ -1)
Settings in all cases: compound concentration: 200 uM; treatment time: 3 h
ALG13 = molecular target: T1, ALG13 (UniProt Q9NP73)
T1 sequence (whole entry): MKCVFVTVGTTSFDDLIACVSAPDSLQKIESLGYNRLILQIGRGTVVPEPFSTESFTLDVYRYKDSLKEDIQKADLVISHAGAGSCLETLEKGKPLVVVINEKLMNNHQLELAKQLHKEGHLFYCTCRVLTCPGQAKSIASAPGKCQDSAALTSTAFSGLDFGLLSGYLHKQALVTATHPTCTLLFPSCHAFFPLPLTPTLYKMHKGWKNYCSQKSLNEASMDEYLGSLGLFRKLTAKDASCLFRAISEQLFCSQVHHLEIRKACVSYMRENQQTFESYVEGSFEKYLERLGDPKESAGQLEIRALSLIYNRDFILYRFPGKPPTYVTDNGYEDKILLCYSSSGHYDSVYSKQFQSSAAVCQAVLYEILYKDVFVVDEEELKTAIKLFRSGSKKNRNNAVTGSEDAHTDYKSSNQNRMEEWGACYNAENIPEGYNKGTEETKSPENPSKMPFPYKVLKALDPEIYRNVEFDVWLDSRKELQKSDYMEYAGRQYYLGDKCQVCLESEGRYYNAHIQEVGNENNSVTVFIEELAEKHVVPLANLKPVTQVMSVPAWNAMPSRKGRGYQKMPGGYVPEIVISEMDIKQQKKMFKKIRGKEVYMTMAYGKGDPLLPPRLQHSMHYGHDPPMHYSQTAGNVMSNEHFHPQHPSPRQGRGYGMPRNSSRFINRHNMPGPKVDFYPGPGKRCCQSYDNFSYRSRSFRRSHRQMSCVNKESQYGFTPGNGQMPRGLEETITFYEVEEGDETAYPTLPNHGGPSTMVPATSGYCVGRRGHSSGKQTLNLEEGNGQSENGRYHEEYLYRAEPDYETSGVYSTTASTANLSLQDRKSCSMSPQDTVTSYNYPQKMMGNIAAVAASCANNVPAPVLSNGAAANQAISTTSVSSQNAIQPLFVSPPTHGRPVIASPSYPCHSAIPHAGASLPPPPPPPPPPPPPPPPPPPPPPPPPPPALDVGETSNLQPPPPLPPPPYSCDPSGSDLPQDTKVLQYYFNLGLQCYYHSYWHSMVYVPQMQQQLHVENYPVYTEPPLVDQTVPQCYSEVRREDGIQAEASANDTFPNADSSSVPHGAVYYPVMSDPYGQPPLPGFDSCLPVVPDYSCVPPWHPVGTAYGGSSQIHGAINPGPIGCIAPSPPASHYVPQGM
In short: (§1)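 Average log2 ratios of fragment over vehicle were obtained by unpaired t-test from global-median-normalised Spectronaut label-free quantities. Proteins with ≥2 unique peptides were included. HEK293T lysate (495 µg per sample) was treated in triplicate with fragment at 200 µM or vehicle for 3 h, then with Biotin-Ahx-Ub-VS at 0.5 µM final for 1 h, and labelled DUBs were NeutrAvidin-enriched and run by diaPASEF LC-MS/MS.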

ATXN3 = ATXN3 (UniProt P54252)
In short: as §1

BAP1 = molecular target: T2, BAP1 (UniProt Q92560)
T2 sequence (whole entry): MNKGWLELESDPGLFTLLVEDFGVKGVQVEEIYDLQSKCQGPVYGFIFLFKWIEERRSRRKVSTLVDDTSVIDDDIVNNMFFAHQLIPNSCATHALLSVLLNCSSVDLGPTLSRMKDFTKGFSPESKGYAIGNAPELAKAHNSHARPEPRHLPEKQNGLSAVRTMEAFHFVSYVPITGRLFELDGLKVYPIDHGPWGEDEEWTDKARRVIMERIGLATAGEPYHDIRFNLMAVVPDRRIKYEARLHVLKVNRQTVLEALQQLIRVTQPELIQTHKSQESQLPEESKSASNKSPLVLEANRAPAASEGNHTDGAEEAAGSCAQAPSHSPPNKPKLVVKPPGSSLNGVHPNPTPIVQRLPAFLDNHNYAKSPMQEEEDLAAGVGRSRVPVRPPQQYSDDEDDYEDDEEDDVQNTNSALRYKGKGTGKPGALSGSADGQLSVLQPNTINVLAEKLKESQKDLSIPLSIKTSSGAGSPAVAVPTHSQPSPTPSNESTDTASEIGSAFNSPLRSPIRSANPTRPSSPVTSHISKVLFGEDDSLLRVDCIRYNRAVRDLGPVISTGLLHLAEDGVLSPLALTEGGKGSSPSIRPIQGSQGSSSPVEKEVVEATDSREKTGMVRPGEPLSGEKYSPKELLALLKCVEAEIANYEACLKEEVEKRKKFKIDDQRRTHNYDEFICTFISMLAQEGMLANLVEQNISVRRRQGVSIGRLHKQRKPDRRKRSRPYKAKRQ
In short: as §1

EIF3F = EIF3F (UniProt O00303)
In short: as §1

EIF3H = EIF3H (UniProt O15372)
In short: as §1

FAM105A = molecular target: T3, FAM105A (UniProt Q9NUU6)
T3 sequence (whole entry): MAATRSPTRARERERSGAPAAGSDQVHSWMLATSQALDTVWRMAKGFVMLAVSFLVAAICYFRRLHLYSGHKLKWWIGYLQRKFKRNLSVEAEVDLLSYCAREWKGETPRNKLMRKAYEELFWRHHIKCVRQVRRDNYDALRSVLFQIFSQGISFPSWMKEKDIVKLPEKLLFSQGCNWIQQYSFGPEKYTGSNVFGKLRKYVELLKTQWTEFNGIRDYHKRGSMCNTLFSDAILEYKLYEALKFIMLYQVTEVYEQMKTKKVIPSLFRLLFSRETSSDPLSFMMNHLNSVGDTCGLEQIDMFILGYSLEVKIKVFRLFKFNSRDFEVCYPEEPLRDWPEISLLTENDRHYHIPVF
In short: as §1

OTUB1 = OTUB1 (UniProt Q96FW1)
In short: as §1

OTUD4 = molecular target: T4, OTUD4 (UniProt Q01804)
T4 sequence (whole entry): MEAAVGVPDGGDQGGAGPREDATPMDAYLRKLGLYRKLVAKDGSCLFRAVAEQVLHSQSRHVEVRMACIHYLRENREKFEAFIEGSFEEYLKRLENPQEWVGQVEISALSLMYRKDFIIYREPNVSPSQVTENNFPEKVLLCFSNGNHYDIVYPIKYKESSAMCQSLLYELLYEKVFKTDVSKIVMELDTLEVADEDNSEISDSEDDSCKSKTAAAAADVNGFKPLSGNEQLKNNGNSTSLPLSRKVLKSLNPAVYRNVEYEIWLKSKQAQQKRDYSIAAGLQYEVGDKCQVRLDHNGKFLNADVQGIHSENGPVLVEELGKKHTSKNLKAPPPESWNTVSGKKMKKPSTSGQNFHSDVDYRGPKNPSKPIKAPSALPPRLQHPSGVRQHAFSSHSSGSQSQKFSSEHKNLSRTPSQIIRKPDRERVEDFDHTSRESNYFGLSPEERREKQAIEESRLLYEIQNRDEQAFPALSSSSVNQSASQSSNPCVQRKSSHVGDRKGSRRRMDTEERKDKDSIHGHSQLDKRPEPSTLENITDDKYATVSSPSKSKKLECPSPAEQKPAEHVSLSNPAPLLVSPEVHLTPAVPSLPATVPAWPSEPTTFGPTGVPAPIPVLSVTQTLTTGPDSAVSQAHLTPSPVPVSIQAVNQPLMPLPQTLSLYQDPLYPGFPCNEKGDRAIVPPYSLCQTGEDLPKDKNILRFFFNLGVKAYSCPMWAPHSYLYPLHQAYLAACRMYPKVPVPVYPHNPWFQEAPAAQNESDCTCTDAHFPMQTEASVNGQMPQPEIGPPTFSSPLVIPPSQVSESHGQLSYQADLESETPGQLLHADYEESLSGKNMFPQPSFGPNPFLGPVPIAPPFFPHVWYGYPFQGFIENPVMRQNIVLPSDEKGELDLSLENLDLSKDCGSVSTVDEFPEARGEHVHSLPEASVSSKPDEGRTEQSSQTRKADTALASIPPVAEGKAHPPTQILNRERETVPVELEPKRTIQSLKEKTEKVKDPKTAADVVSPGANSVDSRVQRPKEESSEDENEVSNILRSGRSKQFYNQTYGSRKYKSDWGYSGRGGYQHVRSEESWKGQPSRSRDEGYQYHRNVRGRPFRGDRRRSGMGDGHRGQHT
In short: as §1

OTUD5 = molecular target: T5, OTUD5 (UniProt Q96G74)
T5 sequence (whole entry): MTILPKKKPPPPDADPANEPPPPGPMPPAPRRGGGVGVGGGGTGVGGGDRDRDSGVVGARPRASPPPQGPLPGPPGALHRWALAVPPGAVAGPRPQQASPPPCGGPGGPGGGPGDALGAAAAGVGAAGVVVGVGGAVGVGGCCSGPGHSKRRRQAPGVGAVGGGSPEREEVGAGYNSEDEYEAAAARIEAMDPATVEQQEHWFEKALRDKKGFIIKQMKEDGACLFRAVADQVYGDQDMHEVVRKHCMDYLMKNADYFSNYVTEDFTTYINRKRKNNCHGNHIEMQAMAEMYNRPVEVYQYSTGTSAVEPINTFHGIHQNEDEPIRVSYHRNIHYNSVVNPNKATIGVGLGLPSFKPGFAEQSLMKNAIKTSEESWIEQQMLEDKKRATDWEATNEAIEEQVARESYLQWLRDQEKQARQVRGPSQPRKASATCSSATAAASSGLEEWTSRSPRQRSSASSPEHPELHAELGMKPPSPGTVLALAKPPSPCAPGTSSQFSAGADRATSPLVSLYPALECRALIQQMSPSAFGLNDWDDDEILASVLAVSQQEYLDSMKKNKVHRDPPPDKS
In short: as §1

Measured: log2 ratio of Biotin-Ahx-Ub-VS probe labelling

Sequence of ATXN3 (P54252 whole entry): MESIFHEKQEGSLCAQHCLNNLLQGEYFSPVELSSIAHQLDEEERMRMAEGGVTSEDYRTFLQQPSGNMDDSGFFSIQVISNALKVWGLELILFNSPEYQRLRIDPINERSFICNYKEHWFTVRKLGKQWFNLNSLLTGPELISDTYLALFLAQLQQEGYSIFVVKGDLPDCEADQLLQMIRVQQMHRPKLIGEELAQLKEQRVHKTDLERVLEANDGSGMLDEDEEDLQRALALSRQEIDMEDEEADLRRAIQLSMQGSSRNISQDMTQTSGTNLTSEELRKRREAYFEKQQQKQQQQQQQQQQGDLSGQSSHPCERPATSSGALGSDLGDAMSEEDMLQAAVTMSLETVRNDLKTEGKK
Sequence of EIF3H (O15372 whole entry): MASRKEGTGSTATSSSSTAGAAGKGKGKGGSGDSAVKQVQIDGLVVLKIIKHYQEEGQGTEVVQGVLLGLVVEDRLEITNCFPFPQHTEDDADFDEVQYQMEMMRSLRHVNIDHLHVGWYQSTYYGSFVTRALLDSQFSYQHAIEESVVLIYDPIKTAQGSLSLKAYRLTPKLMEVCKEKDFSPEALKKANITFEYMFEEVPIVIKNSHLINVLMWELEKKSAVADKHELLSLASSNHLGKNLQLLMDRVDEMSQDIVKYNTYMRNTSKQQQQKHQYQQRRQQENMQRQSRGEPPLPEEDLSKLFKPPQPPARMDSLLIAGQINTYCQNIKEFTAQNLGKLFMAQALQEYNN
Sequence of EIF3F (O00303 whole entry): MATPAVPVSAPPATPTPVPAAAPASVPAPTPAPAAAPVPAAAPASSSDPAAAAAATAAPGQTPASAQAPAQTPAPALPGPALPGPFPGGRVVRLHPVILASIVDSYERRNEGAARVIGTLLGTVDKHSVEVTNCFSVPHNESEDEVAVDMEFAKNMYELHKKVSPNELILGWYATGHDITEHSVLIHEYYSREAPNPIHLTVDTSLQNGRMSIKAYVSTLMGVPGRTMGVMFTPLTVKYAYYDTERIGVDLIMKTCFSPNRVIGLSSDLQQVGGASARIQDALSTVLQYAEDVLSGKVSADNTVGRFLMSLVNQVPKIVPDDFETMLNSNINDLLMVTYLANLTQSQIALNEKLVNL
Sequence of OTUB1 (Q96FW1 whole entry): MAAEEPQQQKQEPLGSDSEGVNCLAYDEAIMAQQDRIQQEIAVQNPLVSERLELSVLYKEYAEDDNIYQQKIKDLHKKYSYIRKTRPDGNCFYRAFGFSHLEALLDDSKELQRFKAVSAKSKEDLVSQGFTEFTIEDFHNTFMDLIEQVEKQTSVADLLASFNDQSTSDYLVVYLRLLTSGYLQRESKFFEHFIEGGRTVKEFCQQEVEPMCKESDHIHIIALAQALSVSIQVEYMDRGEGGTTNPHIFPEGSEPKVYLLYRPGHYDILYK

Cc1cccnc1NC(=O)C1CCN(C(=O)CCl)CC1.Cl
inactive: ALG13 0.0719 | ATXN3 -0.281 | BAP1 -0.703 | EIF3F -0.244 | EIF3H 0.146 | FAM105A -0.0889 | OTUB1 -0.251 | OTUD4 -0.365 | OTUD5 -0.447
